PubChem BioAssay AID1159580 (chemical genetic matrix, 2015)
Several values for one entry are separate records, joined by “and”; a condition that tells them apart may be missing. Identical values can stand only once. Hit rate of the full screen: of about 5,500 compounds, about 2,000 (36%) were called active. Not shown: some 18% with an inconclusive outcome. No stated cut-off is given here; in the data, active means normalized growth mostly below about 0.91 (no sharp cut-off); inconclusive means no clear call, values can overlap the other calls; inactive means mostly above about 0.92. Some of the results follow.

Assay: chemical genetic growth profiling, strain panel (AID 1159580);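 further: tested at 20 µM; growth read once vehicle control cultures reached saturation at 30 °C; 1 = growth at the plate median or of vehicle wells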
Details: S. cerevisiae deletion strains, growth OD

Measured: normalized growth

CCCCOc1cc(C(=O)NCCN(CC)CC)c2ccccc2n1
inactive: locus YAL021C, strain ccr4, stronger effect = lower value 0.956 | locus YAL026C, strain drs2, stronger effect = lower value 0.986 | locus YAL030W, strain snc1, stronger effect = lower value 0.972 | locus YBL061C, strain skt5, stronger effect = lower value 0.97 | locus YBR009C, strain hhf1, stronger effect = lower value 0.97 | locus YBR021W, strain FUR4, stronger effect = lower value 1.02 | locus YBR023C, strain chs3, stronger effect = lower value 0.977 | locus YBR171W, strain sec66, stronger effect = lower value 0.947 | locus YBR229C, strain ROT2, stronger effect = lower value 1.01 | locus YBR231C, strain swc5, stronger effect = lower value 0.959 | locus YBR279W, strain paf1, stronger effect = lower value 0.998 | locus YCL011C, strain gbp2, stronger effect = lower value 0.987 | locus YCL016C, strain dcc1, stronger effect = lower value 1.01 | locus YCL029C, strain bik1, stronger effect = lower value 1.01 | locus YCL061C, strain MRC1, stronger effect = lower value 0.967 | locus YCL069W, strain vba3, stronger effect = lower value 0.984 | locus YCR088W, strain abp1, stronger effect = lower value 0.954 | locus YDL005C, strain med2, stronger effect = lower value 0.972 | locus YDL035C, strain GPR1, stronger effect = lower value 1.03 | locus YDL040C, strain nat1, stronger effect = lower value 0.96 | locus YDL074C, strain BRE1, stronger effect = lower value 1 | locus YDL101C, strain DUN1, stronger effect = lower value 1 | locus YDL134C, strain PPH21, stronger effect = lower value 1.03 | locus YDL185W, strain tfp1, stronger effect = lower value 1.01 | locus YDL192W, strain arf1, stronger effect = lower value 1 | locus YDR001C, strain nth1, stronger effect = lower value 0.933 | locus YDR069C, strain doa4, stronger effect = lower value 0.932 | locus YDR101C, strain arx1, stronger effect = lower value 1.01 | locus YDR137W, strain rgp1, stronger effect = lower value 1.02 | locus YDR159W, strain sac3, stronger effect = lower value 0.973 | locus YDR162C, strain NBP2, stronger effect = lower value 1.01 | locus YDR195W, strain ref2 0.932 | locus YDR297W, strain sur2, stronger effect = lower value 0.966 | locus YDR318W, strain mcm21, stronger effect = lower value 0.984 | locus YDR334W, strain swr1, stronger effect = lower value 0.925 | locus YDR335W, strain msn5, stronger effect = lower value 0.942 | locus YDR388W, stronger effect = lower value 0.995 | locus YDR392W, strain spt3, stronger effect = lower value 1.05 | locus YDR502C, strain sam2, stronger effect = lower value 0.996 | locus YEL003W, strain gim4, stronger effect = lower value 0.959 | locus YEL037C, strain rad23, stronger effect = lower value 0.968 | locus YEL061C, strain CIN8 (second series), stronger effect = lower value 0.941 | locus YEL061C, strain CIN8, stronger effect = lower value 1 | locus YER015W, strain faa2, stronger effect = lower value 0.973 | locus YER016W, strain bim1, stronger effect = lower value 1.01 | locus YER110C, stronger effect = lower value 1 | locus YER111C, strain swi4, stronger effect = lower value 0.966 | locus YER155C, strain BEM2 (second series), stronger effect = lower value 0.886 | locus YER155C, strain BEM2, stronger effect = lower value 0.998 | locus YER167W, strain BCK2, stronger effect = lower value 1 | locus YFR010W, strain ubp6, stronger effect = lower value 0.94 | locus YGL078C, strain dbp3, stronger effect = lower value 0.995 | locus YGL086W, strain mad1, stronger effect = lower value 0.992 | locus YGL167C, strain pmr1, stronger effect = lower value 0.939 | locus YGL173C, strain kem1, stronger effect = lower value 0.966 | locus YGL227W, strain vid30, stronger effect = lower value 0.956 | locus YGL240W, strain doc1, stronger effect = lower value 0.92 | locus YGL248W, strain PDE1, stronger effect = lower value 0.999 | locus YGL253W, strain hxk2, stronger effect = lower value 0.995 | locus YGR078C, strain PAC10, stronger effect = lower value 1 | locus YGR135W, strain pre9, stronger effect = lower value 0.977 | locus YGR252W, strain gcn5, stronger effect = lower value 0.914 | locus YHR013C, strain ard1, stronger effect = lower value 1.01 | locus YHR027C, strain rpn1, stronger effect = lower value 0.973 | locus YHR030C, strain SLT2, stronger effect = lower value 1.01 and 1.04 | locus YHR079C, strain IRE1 (second series), stronger effect = lower value 0.982 | locus YHR079C, strain IRE1, stronger effect = lower value 1.02 | locus YHR094C, strain hxt1, stronger effect = lower value 0.991 | locus YHR129C, strain ARP1, stronger effect = lower value 1.01 | locus YHR142W, strain chs7, stronger effect = lower value 0.974 | locus YHR200W, strain rpn10, stronger effect = lower value 0.998 | locus YIL066C, strain RNR3, stronger effect = lower value 1.01 | locus YIL073C, strain SPO22, stronger effect = lower value 1.03 | locus YIL125W, strain kgd1, stronger effect = lower value 0.997 | locus YIR030C, strain dcg1, stronger effect = lower value 0.993 | locus YJL092W, strain hpr5, stronger effect = lower value 0.979 | locus YJL095W, strain BCK1 (second series), stronger effect = lower value 0.966 | locus YJL095W, strain BCK1, stronger effect = lower value 0.988 and 1.04 | locus YJL115W, strain asf1, stronger effect = lower value 0.94 | locus YJL129C, strain trk1, stronger effect = lower value 0.939 | locus YJL134W, strain LCB3, stronger effect = lower value 1 | locus YJL154C, strain vps35, stronger effect = lower value 0.942 | locus YJL164C, strain tpk1, stronger effect = lower value 1 | locus YJL166W, strain qcr8, stronger effect = lower value 0.937 | locus YJL168C, strain set2, stronger effect = lower value 0.997 | locus YJL187C, strain SWE1 (second series), stronger effect = lower value 0.999 | locus YJR043C, strain POL32, stronger effect = lower value 1.02 | locus YJR066W, strain TOR1, stronger effect = lower value 0.968
